High-throughput results (PubChem)
ABHD5 PLIN5 PPI = inhibitors of human ABHD5-perilipin-5 interaction; Q00G26+Q8WTS1; Split G. princeps luciferase complementation, luminescence, 4 h; inhibition, % at 4 µM; hit rate 0.78% among 360,000;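 active = inhibition above the mean inhibition across every tested compound plus 3 SD, cut at about 22% in these data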;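 note: 0% = DMSO only wells and the 100% control is not disclosed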
Target sequence (Q00G26 whole entry, looked up): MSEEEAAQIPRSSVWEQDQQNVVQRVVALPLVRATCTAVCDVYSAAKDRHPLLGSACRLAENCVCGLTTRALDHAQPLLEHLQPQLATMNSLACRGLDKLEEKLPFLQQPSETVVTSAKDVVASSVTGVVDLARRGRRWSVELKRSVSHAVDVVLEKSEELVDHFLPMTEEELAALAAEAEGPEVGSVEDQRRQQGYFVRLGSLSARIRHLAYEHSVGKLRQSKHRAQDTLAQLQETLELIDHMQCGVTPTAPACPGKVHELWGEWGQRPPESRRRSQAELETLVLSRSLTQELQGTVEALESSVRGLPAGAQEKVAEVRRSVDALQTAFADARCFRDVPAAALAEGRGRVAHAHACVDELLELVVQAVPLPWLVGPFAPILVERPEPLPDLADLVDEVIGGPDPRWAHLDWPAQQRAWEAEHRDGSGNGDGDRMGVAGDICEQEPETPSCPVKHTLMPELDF
Target sequence (Q8WTS1 whole entry, looked up): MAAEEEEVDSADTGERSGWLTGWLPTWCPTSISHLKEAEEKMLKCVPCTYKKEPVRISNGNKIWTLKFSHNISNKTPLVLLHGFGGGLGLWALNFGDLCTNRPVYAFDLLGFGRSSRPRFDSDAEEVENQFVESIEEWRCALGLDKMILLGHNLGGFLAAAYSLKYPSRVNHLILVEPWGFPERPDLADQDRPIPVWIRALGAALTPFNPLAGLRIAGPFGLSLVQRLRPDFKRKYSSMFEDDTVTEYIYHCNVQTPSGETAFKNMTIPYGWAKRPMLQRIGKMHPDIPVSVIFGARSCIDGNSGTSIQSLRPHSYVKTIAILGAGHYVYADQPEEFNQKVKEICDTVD
Peg3 prom inh = reduces Peg3 promoter-driven luciferase expression in HeLa; HeLa PEG-Prom luciferase reporter, luminescence, overnight; inhibition, % at 20 µM; hit rate 1.7% among 360,000;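 active = inhibition of at least 50% at 20 µM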
CF NFkB block = blocks PAF-induced NF-kB reporter in cystic fibrosis cells; KKLEB NF-kB-GFP reporter, GFP fluorescence overnight; inhibition, % at 5 µM; hit rate 0.86% among 360,000; AID 588850;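 active = at least 50% inhibition at 5 µM, scaled per plate between neutral and stimulator controls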;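 note: PAF is a Pseudomonas aeruginosa culture filtrate used as stimulus; plate controls were PAF-stimulated DMSO wells for no effect and unstimulated DMSO wells for full effect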
KKLEB cytotox = CF airway cell cytotoxicity counter-screen | activity change (cytotoxicity), % at 5 µM | KKLEB CF airway cells viability, ATPlite luminescence, overnight; hits give low values; cells stimulated with P. aeruginosa culture filtrate | hit rate 0.36% among 360,000;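 active = corrected activity change at or below -50% at 5 µM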
MITF TRPM1 inh = inhibitors of MITF-driven TRPM1 promoter in melanoma cells; SK-MEL-5 TRPM1 promoter luciferase, 24 h; inhibition, % at 12.5 µM; hit rate 0.83% among 330,000; AID 488899;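 active = mean inhibition across replicates of 60% or more, whatever share of single replicates reaches that level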
HIF-2a inh = inhibitors of HIF-2a. hit rate 0.72% among 360,000. 786-0 RCC cells HIF-2a reporter, luciferase luminescence, overnight. inhibition, % at 18.8 µM. AID 624352;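 active = inhibition of the luminescence signal of 40% or more relative to plate controls, in a single-dose primary screen at 18.75 µM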
The depositor's hits bear a star; / = not tested or not shown. This is a sample that favours compounds with a hit; in the whole collection about 3.1% have one here.

SMILES	ABHD5 PLIN5 PPI	Peg3 prom inh	CF NFkB block	KKLEB cytotox	MITF TRPM1 inh	HIF-2a inh
COc1ccc2cc(-c3[nH]ncc3CN3C[C@@H]4CCC[C@H]3C4)ccc2c1	22.8*	-102.8	6.2	-4.0	-7.8	-117.3
C=CCNc1nc(N)c(C(=C(C#N)C#N)c2ccc(Br)cc2)s1	-1.0	55.9*	7.4	-12.2	22.4	3.0
Cc1cc(C)nc(NC(N)=NCCc2ccccc2)n1	3.5	34.8	10.7	-9.8	65.4*	37.4
Cc1cc(Oc2nc3ccccn3c(=O)c2/C=C(\C#N)C(=O)NC2CCS(=O)(=O)C2)ccc1Cl (centres undefined)	4.8	66.5*	-16.5	-0.7	15.6	-8.3
CCN1C(=O)CCN(C2CCCC2)c2nc(Nc3ccc(C(=O)NC4CCN(C)CC4)cc3OC)ncc21	6.1	66.0*	-156.3	-16.1	76.1*	-35.5
CCN(CC)CCNc1ccc(C)c2sc3ccc(O)cc3c(=O)c12	13.5	98.1*	-171.3	5.4	84.5*	9.9
CCCCCCCCCCOC(=O)Cn1c(COc2cccc(C)c2)[n+](C)c2ccccc21	16.9	45.8	24.3	-28.4	46.8	-24.6
CCN(CC)CCCNC(=O)C(C)n1nc(C)c2sc3ccccc3c2c1=O (centres undefined)	-3.1	-27.7	14.1	-4.8	-5.8	0.0
CC(=O)Nc1ccc(N(CC(O)Cn2c3ccccc3c3ccccc32)S(=O)(=O)c2ccc(C)cc2)cc1 (centres undefined)	2.2	60.5*	3.8	-11.2	10.5	-0.3
CC(C)=CCc1c(O)cc(O)c2c(=O)c(O[C@@H]3O[C@@H](C)[C@H](O)[C@@H](O)[C@H]3O)c(-c3ccc(O)cc3)oc12	4.9	37.6	67.5*	13.5	5.5	-0.1
O=C(c1cc(-c2ccc(Cl)cc2)n[nH]1)N1CCc2ccccc2C1	-10.3	-21.9	-11.1	-0.5	-0.7	-62.4
COc1ccc(CC(N)c2csc(NC(=O)Nc3ccccc3Oc3ccccc3)n2)cc1 (centres undefined)	2.7	97.5*	19.9	-16.1	/	4.4
O=C1C(Cl)=C(NCCCO)C(=O)c2ccccc21	-16.2	-11.6	8.2	-8.0	83.9*	72.0*
Cc1cc(C(=O)Nc2ccc(Cl)cc2)c(C)n1-c1ccccc1	1.3	86.9*	-14.9	-68.0*	/	72.8*
CC(C)C[C@H](NC(=O)c1nc[nH]c1C(=O)N(C)Cc1ccccc1)C(=O)OCc1ccccc1	-7.5	22.9	14.3	-12.2	-2.5	-2.4
CC12CCC3C(CCC4CC(O)CCC43C)C1CC(O)C2 (centres undefined)	5.1	32.1	8.9	6.0	3.4	5.5
CN(C)CCCN(C(=O)c1ccc([N+](=O)[O-])s1)c1nc2cc3c(cc2s1)OCCO3	-1.8	-63.7	-5.4	23.6	66.9*	16.8
O=c1[nH]c(=O)n(Cc2ccccc2)c2nc(-c3ccc(C(F)(F)F)cc3)n(CCO)c12	0.9	12.1	-9.5	16.2	-2.4	25.3
O=C(c1cccs1)c1no[n+]([O-])c1C(=O)c1cccs1	-2.4	92.6*	92.6*	-93.9*	66.8*	63.5*
Cc1c(C(=O)Nc2cccc([N+](=O)[O-])c2)csc1-c1ccccc1	-2.7	-252.1	-17.3	-25.5	-51.4	-363.4
COc1ccc(Nc2ncnc3ccc(Br)cc23)cc1OC	3.4	6.7	47.6	-11.4	-15.8	21.8
Cc1sc2ncnc(N3CCC(C(=O)Nc4ccccc4C(C)(C)C)CC3)c2c1C	3.8	7.6	67.9*	-22.3	-12.5	14.9
c1ccc(C2=NNC(=NCc3ccc4c(c3)OCO4)SC2)cc1	-18.9	-175.6	14.4	0.6	-34.8	-110.4
CC(=O)Nc1cccc(C(=O)/C=C/c2ccco2)c1	28.5*	-31.4	12.0	-17.2	4.2	-0.9
CC(C)CCSc1nc(N)c(C#N)cc1C#N	-0.6	-40.5	51.2*	0.2	-15.6	-77.8
SMILES	ABHD5 PLIN5 PPI	Peg3 prom inh	CF NFkB block	KKLEB cytotox	MITF TRPM1 inh	HIF-2a inh
CC(C)(C)N1C(=O)c2ccc(C(=O)Nc3ccc(-c4nc5ccccc5[nH]4)cc3)cc2C1=O	4.0	82.2*	-1.6	1.9	-5.9	-8.1
O=C(/C=C/Sc1ccc(C(F)(F)F)cn1)c1ccccc1	11.6	96.1*	-18.4	-3.1	40.5	-11.8
COc1cc(C)c(N(C(C)=O)c2ccccc2)c(C)c1	7.3	17.2	1.1	1.4	4.7	20.8
CCOC(=O)C(Oc1ccc2c(-c3ccc(OC)cc3)cc(=O)oc2c1C)c1ccccc1 (centres undefined)	-3.3	22.9	23.2	-3.3	-11.3	16.2
COc1cc(NC(=S)NCCC(c2ccccc2)c2ccccc2)c(OC)cc1Cl	-3.6	52.6*	6.1	-3.5	-10.6	16.0
CC(Sc1n[nH]c(-c2ccccc2F)n1)C(=O)Nc1ccc(S(N)(=O)=O)cc1 (centres undefined)	4.2	2.8	4.0	6.8	/	12.5
Cn1c(=O)cc(N2CCN(C(=O)c3ccco3)CC2)[nH]c1=O	17.1	11.0	-22.4	14.5	0.6	14.0
O=C(CCC(=O)OCC(F)(F)C(F)F)Nc1ccc(Cl)cc1	1.2	63.4*	6.0	-0.7	-1.8	2.8
COc1ccc(CN2CCN(CC(=O)Nc3ccccc3C(=O)NC3CC3)CC2)cc1F	1.2	5.3	-31.1	2.7	-7.7	0.4
